Experimental findings from PubChem BioAssay (NCATS) are described below.

Molecules are shown by their SMILES. Unmarked numbers belong to inactive results. Records with an inconclusive call do not appear. Active and inactive are the calls of the source. Unless noted, calls follow the shape of the dose curve; as a rule, active = well fitted curve in the direction sought with a large enough effect; inconclusive = small, poorly fitted or top-dose-only effect, or another doubt; inactive = no such curve, though single readings can be large; an effect the other way counts as inactive or inconclusive.

For assay [1], the system named is C33A. The assay can be described thus: Primary qHTS to identify gynecologic anti-cancer compounds using libraries of approved drugs and bioactive compounds (AID 1345084). Also: % is scaled to controls: 0 for no effect and ±100 for the full control effect; nearly all actives have a fitted effect of over 55% in size. Conditions: Gynecologic cancer cell panel viability, ATPlite luminescence, 48 h; series mostly up to 57.5 µM. In outline:
(§1)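 Five-concentration response, 48 h; readout is ATP-driven luciferase luminescence.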
A general note: In qHTS, concentration-response curves come from the screen itself.

Assay [2] relates to CAOV3. Described as above. Conditions: Gynecologic cancer cell panel viability, ATPlite luminescence, 48 h; series mostly up to 57.5 µM. The method in brief: as §1
A general note: ATP-based viability assays read luminescence as a measure of living cells.

Assay [3] concerns CASKI. The description is as above. As to conditions: Gynecologic cancer cell panel viability, ATPlite luminescence, 48 h; series mostly up to 57.5 µM. In outline: as §1
For assay [4], the system named is Es-2. Described as above. Conditions: Gynecologic cancer cell panel viability, ATPlite luminescence, 48 h; series mostly up to 57.5 µM. In outline: as §1
Assay [5] deals with HeLa. The assay is described as above. Conditions: Gynecologic cancer cell panel viability, ATPlite luminescence, 48 h; series mostly up to 57.5 µM. The method in brief: as §1
The test system of assay [6] is Hek293T. Described as above. As to conditions: Gynecologic cancer cell panel viability, ATPlite luminescence, 48 h, control line for the selectivity index; series mostly up to 57.5 µM. In outline: as §1
Assay [7] deals with JEG-3. The description is as above. As to conditions: Gynecologic cancer cell panel viability, ATPlite luminescence, 48 h; series mostly up to 57.5 µM. The method in brief:
as §1

For assay [8], the system named is OV90. The assay is described as above. As to conditions: Gynecologic cancer cell panel viability, ATPlite luminescence, 48 h; series mostly up to 57.5 µM. The method in brief: as §1
Assay [9] concerns PA-1. The description is as above. Conditions: Gynecologic cancer cell panel viability, ATPlite luminescence, 48 h; series mostly up to 57.5 µM. In outline: as §1
For assay [10], the system named is SKOV3. Described as above. Conditions: Gynecologic cancer cell panel viability, ATPlite luminescence, 48 h; series mostly up to 57.5 µM. The method in brief: as §1
For assay [11], the system named is Tov-21-G. The description is as above. Conditions: Gynecologic cancer cell panel viability, ATPlite luminescence, 48 h; series mostly up to 57.5 µM. In outline:
as §1

Assay [12] concerns Tov112D. The description is as above. Conditions: Gynecologic cancer cell panel viability, ATPlite luminescence, 48 h; series mostly up to 57.5 µM. In outline: as §1
A short description of assay [13]: Drug repurposing screens with cells derived from glioblastoma tumor samples (AID 1345199). Also: nearly all actives have a fitted effect of over 40% in size. Also: potency is read from the fitted curve at half-maximal effect. As to activity, negative = cell killing: % is scaled to controls: 0 for no effect and ±100 for the full control effect. Conditions: GBM patient neurospheres viability, ATP luminescence, 48 h. In outline:
(§2)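 Four patient lines of CD133+ GBM neurospheres were screened at several concentrations; hits were retested in those lines plus three slower-growing GBM lines, using 48-hour treatment and ATP-based viability.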

The test system of assay [14] is astro. Described as above. As to conditions: viability, ATP luminescence, 48 h; series mostly up to 45.9 µM. In outline:
as §2

In assay [15] the target is Nuclear receptor subfamily 1 group I member 2 (Rattus norvegicus) (UniProt Q9R1A7). The assay can be described thus: qHTS assay for small molecule activators of the rat pregnane X receptor (rPXR) signaling pathway (AID 651751; call rule not given here; also: 0% is about no effect). Conditions: rPXR reporter cells, luciferase (One-Glo), 24 h.
Nuclear receptor subfamily 1 group I member 2 (Rattus norvegicus), sequence (Q9R1A7 whole entry, looked up): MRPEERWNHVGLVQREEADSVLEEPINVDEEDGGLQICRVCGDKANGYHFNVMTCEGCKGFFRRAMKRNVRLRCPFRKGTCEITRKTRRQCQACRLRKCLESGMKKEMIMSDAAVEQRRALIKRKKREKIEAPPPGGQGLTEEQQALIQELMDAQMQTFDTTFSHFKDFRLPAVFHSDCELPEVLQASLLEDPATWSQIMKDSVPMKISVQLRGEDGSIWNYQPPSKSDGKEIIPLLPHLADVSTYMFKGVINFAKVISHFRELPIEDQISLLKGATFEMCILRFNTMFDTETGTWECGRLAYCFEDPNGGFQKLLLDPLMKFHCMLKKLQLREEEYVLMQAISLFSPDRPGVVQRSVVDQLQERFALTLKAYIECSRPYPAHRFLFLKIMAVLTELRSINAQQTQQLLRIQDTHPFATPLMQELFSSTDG

Consider `Cc1cn(C[C@H](N)C(=O)O)c(=O)n(Cc2cc(-c3ccccc3)sc2C(=O)O)c1=O`, for which the Potency entry in assay [1], in assay [2], in assay [3], in assay [4], in assay [5] and in assay [6] was “inactive” in each case. For the same compound, the Potency result in assay [7], in assay [8], in assay [9], in [10], in [11] and in assay [12] was “inactive” throughout.
With `C/C=C(\C)C(=O)OC1CC2C(CC=C3CC(OC4CC(OC)C(OC5CC(OC)C(OC6OC(C)C(OC7OC(CO)C(O)C(O)C7O)C(OC)C6O)C(C)O5)C(C)O4)CCC32C)C2(O)CCC(C(C)=O)C12C` (configuration not stated), the activity change, negative = cytotoxicity in assay [1] is 3.18% [at 11.6 µM]; in assay [2] it was 5.78% [at 11.6 µM]; in assay [3] it was 19.1% [at 11.6 µM]; in [4], 3.55% [at 11.6 µM]; in assay [5], -1.26% [at 11.6 µM]; in assay [6] it was 2.23% [at 11.6 µM]. The activity change, negative = cytotoxicity in [7] is 1.45% [at 11.6 µM]; in assay [8], 8.31% [at 11.6 µM]; in assay [9], -3.75% [at 11.6 µM]; in assay [10] it was 18.2% [at 11.6 µM]; in [11] it was 3.39% [at 11.6 µM]; in assay [12] it was 3.97% [at 11.6 µM].
As for `C[C@@]12C[C@@H](c3ccoc3)OC(=O)C1CC[C@]1(C)[C@H]2[C@H]2C=C[C@]1(O)C(=O)O2` (some centres not stated), the Potency entry in [1], in assay [2], in assay [3], in assay [4], in assay [5] and in assay [6] was “inactive” throughout. Also, the Potency entry in assay [7], in assay [8], in assay [9], in assay [10], in assay [11] and in assay [12] was “inactive” in each case.
As for `C[C@H]1C(=O)O[C@H]2[C@H](O)[C@]34C5OC(=O)[C@]3(O[C@@H]3OC(=O)[C@H](O)C34[C@H](C(C)(C)C)[C@H]5O)C12O` (some centres not stated), the Potency entry in assay [1], in assay [2], in assay [3], in assay [4], in assay [5] and in [6] was “inactive” in each case. The Potency entry in assay [7], in assay [8], in assay [9], in assay [10], in assay [11] and in [12] was “inactive” each time.
As to `CCCCCOc1cc2c(cc1-c1cc(/C=C/C(=O)O)ccc1O)C(C)(C)CCC2(C)C`, the Potency result in assay [1], in assay [2], in [3], in assay [4], in [5] and in [6] was “inactive” each time. For the same compound, the Potency entry in assay [7], in [8], in assay [9], in assay [10], in assay [11] and in assay [12] was “inactive” throughout.
On to `Clc1ccc(OCC2=NCCN2)cc1Cl`, for which the Potency result in assay [1], in assay [2], in assay [3], in [4], in assay [5] and in assay [6] was “inactive” each time. Further, the Potency result in assay [7], in assay [8], in assay [9], in assay [10], in assay [11] and in [12] was “inactive” each time.
`C/C=C(\C)C(=O)OC1C(C)OC(OC2C(C)OC(OC3CCC4(C)C(=CCC5C4CCC4(C)C(C(C)OC6OC(COC7OC(CO)C(O)C(O)C7O)C(O)C(O)C6O)CCC54O)C3)CC2OC)C(O)C1OC` (configuration not stated): the activity change, negative = cytotoxicity in [1] is 7.57% [at 11.6 µM]; in assay [2], 12.8% [at 11.6 µM]; in [3], 9.44% [at 11.6 µM]; in assay [4], 4.35% [at 11.6 µM]; in assay [5] it was 3.42% [at 11.6 µM]; in [6], 8.11% [at 11.6 µM]. The activity change, negative = cytotoxicity is -0.0196% [at 11.6 µM] in [7]; -0.455% [at 11.6 µM] in assay [8]; 9.3% [at 11.6 µM] in assay [9]; -10% [at 11.6 µM] in [10]; 3.11% [at 11.6 µM] in assay [11]; -0.387% [at 11.6 µM] in assay [12].
`O=C(N1CCOCC1)N1CCN(c2ccc(Cl)cc2)CC1`: the Potency entry in assay [1], in assay [2], in assay [3], in assay [4], in assay [5] and in [6] was “inactive” throughout. Also, the Potency entry in [7], in [8], in assay [9], in assay [10], in [11] and in assay [12] was “inactive” each time.
Turning to `C/C=C(\C)C(=O)O[C@H]1[C@H](OC(C)=O)[C@]2(CO)[C@H](O)[C@H](O)[C@]3(C)C(=CCC4[C@@]5(C)CC[C@H](O[C@@H]6O[C@H](C(=O)O)[C@@H](O)[C@H](O[C@@H]7OC[C@H](O)[C@H](O[C@@H]8OC[C@H](O)[C@H](O)[C@H]8O)[C@H]7O)[C@H]6O[C@@H]6O[C@H](CO)[C@@H](O)[C@H](O)[C@H]6O)C(C)(C)C5CC[C@]43C)[C@@H]2CC1(C)C` (some centres not stated), the activity change, negative = cytotoxicity in [1] is 0.756% [at 6.55 µM]; in assay [2], 0.059% [at 6.55 µM]; in assay [3], 13.6% [at 6.55 µM]; in assay [4] it was -0.471% [at 6.55 µM]; in [5], 10.9% [at 6.55 µM]; in [6] it was -2.46% [at 6.55 µM]. The activity change, negative = cytotoxicity is -2.67% [at 6.55 µM] in [7]; -10.1% [at 6.55 µM] in assay [8]; -1.59% [at 6.55 µM] in assay [9]; 6.49% [at 6.55 µM] in assay [10]; 19.4% [at 6.55 µM] in assay [11]; 8.32% [at 6.55 µM] in [12].
Regarding `CCc1c(C(=O)C(N)=O)c2c(OCC(=O)OC)cccc2n1Cc1ccccc1`, the Potency result in assay [1], in assay [2], in assay [3], in assay [4], in assay [5] and in [6] was “inactive” in each case. The Potency result in assay [7], in assay [8], in assay [9], in [10], in assay [11] and in [12] was “inactive” in each case.
Turning to `CC1=C2C(=O)C3[C@@H](CC=C4C[C@@H](O)CC[C@@]43C)[C@@H]2CC[C@]12O[C@@H]1C[C@H](C)CN[C@H]1[C@H]2C` (some centres not stated), the Potency entry in [1], in assay [2], in [3], in [4], in assay [5] and in assay [6] was “inactive” in each case. Moreover, the Potency entry in [7], in assay [8], in assay [9], in assay [10], in assay [11] and in assay [12] was “inactive” each time.
For `O=C1C[C@@H]2OCC=C3CN4CC[C@]56c7ccccc7N1[C@H]5[C@H]2[C@H]3C[C@H]46`, the Potency entry in assay [1], in [2], in assay [3], in assay [4], in assay [5] and in assay [6] was “inactive” throughout. Besides, the Potency result in assay [7], in assay [8], in [9], in assay [10], in assay [11] and in [12] was “inactive” in each case. The Potency result in assay [14] is “inactive”. Also, the activity, negative = cell killing in assay [13] (at 45.9 µM (top of the series), tumour line B) is -6.57%; in [13] (at 45.9 µM (top of the series), tumour line D), -6.6%; in assay [13] (at 46.1 µM (top of the series), tumour line C), 6.33%. Moreover, the Potency in assay [13] (tumour line A) was 12.6 µM (active). For the same compound, the max response in assay [15] was 0.534%.
On to `OCCCCC#Cc1cncc(OC[C@@H]2CCN2)c1`, for which the Potency result in [1], in assay [2], in assay [3], in [4], in [5] and in [6] was “inactive” each time. Also, the Potency entry in [7], in assay [8], in assay [9], in assay [10], in [11] and in [12] was “inactive” throughout.
